The term inhibition denotes the relative decrease from the control value, in per cent.

Each structure is given as a SMILES string. Values joined by “and” are separate entries in the source; they are usually repeats but may differ in a detail not shown here. Equal values may be shown once. Active and inactive are the calls of the source.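 Rule for the calls, unless noted: active = compounds whose cell count with miR-34 switched on is under 0.7 times the count with it off; inactive = the rest.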

Assay [1] has as its system Hepatitis C virus NS3 helicase. The experiment in a line: blockers of NS3h binding to ssDNA – biochemical, fluorescence polarization, LOPAC1280 library, primary screen (AID 687035; in the data active = inhibition above about 37%). As to conditions: Purified HCV NS3 helicase, Cy5-dT15 ssDNA binding fluorescence polarization; stronger effect = higher value; concentration not given here. In general terms: In fluorescence polarisation assays a small probe gives low polarisation when free and higher when bound to something large.

Assay [2] in a line: compounds altering Cy5-DNA-NS3h complex signal – biochemical, LOPAC1280, artefact control for HCV NS3 helicase inhibitor project (AID 687037; call rule not given here). As to conditions: Cy5-DNA-NS3h complex fluorescence interference counterscreen. For orientation: The purpose of a counterscreen is to sort out artefacts and off-target activity.
The nature of assay [3]: viability loss with induced miR-34 in A549 – imaging, A549 dox-inducible miR-34, nuclei and caspase counts, primary screen (AID 1347080). As to conditions: A549 miR-34 inducible, Hoechst nuclei count, 48 h.
Assay [4] is described as follows: blockers of cellular phospholipid synthesis – cell-based, LOPAC library, screen 4, primary screen (AID 1347384; call rule not given here). As to conditions: animal cells, phospholipid biosynthesis inhibition screen; at 10 µM.
Assay [5] in a line: galactose survival enhancers in mitochondrial complex I cybrids – cell-based, galactose medium, ATP luminescence, primary screen (AID 1645843;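 active = z-score of at least 1.8 in each of two replicates, scored against plate mean and spread of sample wells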;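 note: positive z means more ATP and so rescue of galactose-driven cybrid death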). As to conditions: complex I mutant cybrid cells, 72 h, stronger effect = higher value.
The nature of assay [6]: MELAS cybrid and Rieske KO viability enhancers – cell-based, MELAS cybrids, Rieske KO mouse fibroblasts, CellTiter-Glo, primary screen (AID 1508586;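 active = mean z-score across replicates of 1.96 or higher in either the MELAS or the Rieske mutant cell line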;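 note: z relative to plate mean and SD of compound and empty wells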). Conditions: low glucose. Background: ATP-based viability assays read luminescence as a measure of living cells.
[7] abbreviates: stronger effect = lower value, cell number ratio, induced over uninduced.
Where [8] appears, read: measured here: relative caspase fold change +Dox/-Dox.
[9] abbreviates: measured here: total cells with miR-34 induction, stronger effect = lower value.
The mark [10] stands for this setting: measured here: total cells without miR-34 induction.
The mark [11] stands for this setting: MELAS cybrid survival, CellTiter-Glo 48 h, stronger effect = higher value.
The mark [12] stands for this setting: Rieske KO mouse fibroblast survival, CellTiter-Glo 72 h.

`Nc1nc2c(ncn2[C@@H]2O[C@H](CO)[C@@H](O)[C@@H]2O)c(=O)[nH]1`: the inhibition in assay [1] is -2% (inactive). The fluorescence ratio (interference) in assay [2] was 1 (inactive). The fold change in assay [3] (setting [7]) is 0.934 (inactive); in assay [3] (setting [8]), 1.54. For the same compound, the values for the cell count in assay [3] (setting [9]) and in assay [3] (setting [10]) were 8710 and 9330, respectively. For the same compound, the compound was classed as inactive in assay [4]. In assay [5], the z-score was 4.94 (active).

For `O=C(CCCCCCC(=O)Nc1ccc(C2OC(CSc3nc(-c4ccccc4)c(-c4ccccc4)o3)CC(c3ccc(CO)cc3)O2)cc1)NO` (configuration not stated), the fold change was 0.92 (inactive) in assay [3] (setting [7]) and 0.644 in assay [3] (setting [8]). Further, the figures for the cell count in assay [3] (setting [9]) and in assay [3] (setting [10]) were 6200 and 6750, respectively. Further, the z-score in assay [6] (setting [11]) is -0.366 (inactive); in assay [6] (setting [12]) it was 1.07.

Consider `CC(=Cc1ccc(C(=O)O)cc1)c1ccc2c(c1)C(C)(C)CCC2(C)C`, for which the fold change is 0.986 (inactive) in assay [3] (setting [7]) and 0.781 in assay [3] (setting [8]). Moreover, the cell count in assay [3] (setting [9]) amounted to 8250; in assay [3] (setting [10]) it was 8370. Moreover, the z-score in assay [6] (setting [11]) was -0.023 (inactive); in assay [6] (setting [12]), -0.2.

For the compound `CCCC(CCC)C(=O)OC1CC2CCC(C1)[N+]2(C)C` (configuration not stated), in assay [1], the inhibition was 0% (inactive). In addition, the fluorescence ratio (interference) in assay [2] was 1.1 (inactive). Besides, the fold change was 0.959 (inactive) in assay [3] (setting [7]) and 1.54 in assay [3] (setting [8]). For the same compound, the cell count in assay [3] (setting [9]) was found to be 9840; in assay [3] (setting [10]), 10300. In assay [4], the compound was called inactive. Moreover, in assay [5], the z-score was -0.005 (inactive).

As for `CN(C)CCCCC(=O)Nc1ccc(NC(=S)NC(=O)c2ccc(C(C)(C)C)cc2)cc1`, the fold change was 1.13 (inactive) and 1.1 (inactive) in assay [3] (setting [7]); 0.871 and 0.667 in assay [3] (setting [8]). The cell count in assay [3] (setting [9]) is 4160 and 3360; in assay [3] (setting [10]), 3670 and 3070. Also, the z-score is 0.0334 (inactive) in assay [6] (setting [11]) and -0.0265 in assay [6] (setting [12]).

With `C=C(C)C1CC[C@]2(C(=O)O)CC[C@]3(C)[C@H](CC[C@@H]4[C@@]5(C)CCC(O)C(C)(C)[C@@H]5CC[C@]43C)[C@@H]12` (some centres not stated), the fold change in assay [3] (setting [7]) is 0.87 (inactive); in assay [3] (setting [8]), 0.918. Besides, the cell count in assay [3] (setting [9]) worked out at 6780; in assay [3] (setting [10]), 7790. The z-score was -0.0804 (inactive) in assay [6] (setting [11]) and -0.141 in assay [6] (setting [12]).

On to `COC(=O)C1C(O)CC[C@H]2CN3CCc4c([nH]c5ccccc45)[C@@H]3C[C@H]12` (some centres not stated), for which the figures for the fold change in assay [3] (setting [7]) and in assay [3] (setting [8]) were 0.892 (inactive) and 0.762, respectively. The cell count in assay [3] (setting [9]) amounted to 8840; in assay [3] (setting [10]), 9910. Further, the z-score in assay [6] (setting [11]) was -0.303 (inactive); in assay [6] (setting [12]) it was 0.721.

For the compound `CC1C(NC(=O)C(=NOC(C)(C)C(=O)O)c2csc(N)n2)C(=O)N1S(=O)(=O)O` (configuration not stated), the fold change was 0.929 (inactive) in assay [3] (setting [7]) and 0.823 in assay [3] (setting [8]). Besides, the cell count came out at 7110 in assay [3] (setting [9]) and 7650 in assay [3] (setting [10]). For the same compound, the z-score in assay [6] (setting [11]) was -0.398 (inactive); in assay [6] (setting [12]) it was 0.579.

On to `CC(C)CN(C[C@H](O)[C@@H](Cc1ccccc1)NC(=O)O[C@@H]1CO[C@H]2OCC[C@H]21)S(=O)(=O)c1ccc(N)cc1`, for which the fold change in assay [3] (setting [7]) was 0.938 (inactive); in assay [3] (setting [8]), 0.791. The cell count in assay [3] (setting [9]) came to 7440; in assay [3] (setting [10]), 7930. For the same compound, the results for the z-score in assay [6] (setting [11]) and in assay [6] (setting [12]) were -0.364 (inactive) and 0.28, respectively.

In the case of `C#C[C@@]1(O)CC[C@H]2[C@@H]3CCc4cc(OC)ccc4[C@@H]3CC[C@@]21C`, the figures for the fold change in assay [3] (setting [7]) and in assay [3] (setting [8]) were 0.921 (inactive) and 0.824, respectively. Further, the values for the cell count in assay [3] (setting [9]) and in assay [3] (setting [10]) were 7730 and 8400, respectively. Also, the z-score in assay [6] (setting [11]) was -0.343 (inactive); in assay [6] (setting [12]) it was 0.814.

On to `O=C(O)C(Cc1ccccc1[N+](=O)[O-])=NNC1=NC(c2ccc(Cl)c(Cl)c2)CS1` (configuration not stated), for which the figures for the fold change in assay [3] (setting [7]) and in assay [3] (setting [8]) were 0.88 (inactive) and 0.284, respectively. For the same compound, the results for the cell count in assay [3] (setting [9]) and in assay [3] (setting [10]) were 6240 and 7100, respectively. Besides, the figures for the z-score in assay [6] (setting [11]) and in assay [6] (setting [12]) were -0.273 (inactive) and 0.221, respectively.

Turning to `Cc1cc2c(cc1Cl)N(C(=O)Nc1ccnc3ccccc13)CC2`, the inhibition in assay [1] is -1% (inactive). In assay [2], the fluorescence ratio (interference) was 0.9 (inactive). Moreover, the fold change is 1.12 (inactive) in assay [3] (setting [7]) and 1.03 in assay [3] (setting [8]). Moreover, the cell count is 10500 in assay [3] (setting [9]) and 9390 in assay [3] (setting [10]). Moreover, the result in assay [4] was inactive. For the same compound, the z-score in assay [5] is -0.09 (inactive).

In the case of `O=C(NS(=O)(=O)c1ccc(Br)s1)c1ccc(Cl)cc1Cl`, the results for the fold change in assay [3] (setting [7]) and in assay [3] (setting [8]) were 0.902 (inactive) and 0.488, respectively. In addition, the cell count in assay [3] (setting [9]) was 7360; in assay [3] (setting [10]), 8160. Further, the z-score in assay [6] (setting [11]) was -0.252 (inactive); in assay [6] (setting [12]), -0.754.

Consider `COc1ccc(CNc2nc(N3CCCC3CO)ncc2C(=O)NCc2ncccn2)cc1Cl` (configuration not stated), for which the fold change in assay [3] (setting [7]) was 0.988 (inactive); in assay [3] (setting [8]), 1.09. Also, the cell count amounted to 8210 in assay [3] (setting [9]) and 8300 in assay [3] (setting [10]). In addition, the z-score in assay [6] (setting [11]) is -0.603 (inactive); in assay [6] (setting [12]), -0.114.

As for `COc1ccc2cc1Oc1ccc(cc1)CC1c3cc(c(OC)cc3CCN1C)Oc1c(OC)c(OC)cc3c1C(C2)N(C)CC3` (configuration not stated), the values for the fold change in assay [3] (setting [7]) and in assay [3] (setting [8]) were 0.908 (inactive) and 0.992, respectively. Besides, the cell count turned out to be 6590 in assay [3] (setting [9]) and 7260 in assay [3] (setting [10]). Besides, the z-score is -0.603 (inactive) in assay [6] (setting [11]) and -0.273 in assay [6] (setting [12]).

As for `CCC(=O)OCC(=O)[C@]1(OC(=O)CC)C(C)C[C@H]2[C@@H]3CCC4=CC(=O)C=C[C@]4(C)[C@]3(Cl)C(O)C[C@@]21C` (some centres not stated), the values for the fold change in assay [3] (setting [7]) and in assay [3] (setting [8]) were 0.952 (inactive) and 0.747, respectively. Moreover, the cell count in assay [3] (setting [9]) was determined as 5950; in assay [3] (setting [10]) it was 6250. The z-score is -0.503 (inactive) in assay [6] (setting [11]) and -0.134 in assay [6] (setting [12]).

On to `O=c1cc(-c2ccccc2F)[nH]c2cc3c(cc12)OCO3`, for which the inhibition in assay [1] is -7% (inactive). Moreover, the fluorescence ratio (interference) in assay [2] was 0.9 (inactive). Besides, the fold change in assay [3] (setting [7]) is 1.11 (inactive); in assay [3] (setting [8]), 0.744. Also, the cell count in assay [3] (setting [9]) was found to be 1710; in assay [3] (setting [10]), 1540. In assay [4], the outcome was inactive. For the same compound, in assay [5], the z-score is -0.62 (inactive).

As for `CC(C)C(N)C(=O)OCC(CO)OCN1C=NC2C(=O)NC(N)=NC21` (configuration not stated), the fold change in assay [3] (setting [7]) is 0.916 (inactive); in assay [3] (setting [8]), 0.625. In addition, the cell count in assay [3] (setting [9]) is 8420; in assay [3] (setting [10]), 9190. Besides, the figures for the z-score in assay [6] (setting [11]) and in assay [6] (setting [12]) were -0.0737 (inactive) and -0.153, respectively.

`CC1(C)O[C@@H]2C[C@H]3[C@@H]4CCC5=CC(=O)C=C[C@]5(C)[C@@H]4C(O)C[C@]3(C)[C@@]2(C(=O)CO)O1` (some centres not stated): the fold change was 0.87 (inactive) in assay [3] (setting [7]) and 1.16 in assay [3] (setting [8]). Further, the results for the cell count in assay [3] (setting [9]) and in assay [3] (setting [10]) were 5200 and 5970, respectively. Besides, the z-score is -0.511 (inactive) in assay [6] (setting [11]) and -0.393 in assay [6] (setting [12]).

Regarding `CC(=O)/C=C1\C(=O)N(C)c2ccccc21`, in assay [1], the inhibition was -2% (inactive). For the same compound, in assay [2], the fluorescence ratio (interference) is 0.9 (inactive). Also, the fold change in assay [3] (setting [7]) was 0.98 (inactive); in assay [3] (setting [8]) it was 1.31. Besides, the figures for the cell count in assay [3] (setting [9]) and in assay [3] (setting [10]) were 6920 and 7060, respectively. The result in assay [4] was inactive. The z-score in assay [5] is -1.48 (inactive).

Turning to `NC(=O)NN=Cc1ccc([N+](=O)[O-])o1`, the fold change in assay [3] (setting [7]) was 0.88 (inactive); in assay [3] (setting [8]), 0.871. Further, the figures for the cell count in assay [3] (setting [9]) and in assay [3] (setting [10]) were 7280 and 8270, respectively. In addition, the z-score was -0.0834 (inactive) in assay [6] (setting [11]) and -0.616 in assay [6] (setting [12]).

`CNc1nc(-c2ccc3c(N)n[nH]c3c2)cc(N2CC(C(=O)NC3CCCCC3)CCC2C)n1` (configuration not stated): the values for the fold change in assay [3] (setting [7]) and in assay [3] (setting [8]) were 0.8 (inactive) and 0.791, respectively. The cell count was determined as 6100 in assay [3] (setting [9]) and 7620 in assay [3] (setting [10]). Moreover, the z-score in assay [6] (setting [11]) is 0.231 (inactive); in assay [6] (setting [12]), -0.229.

For the origin of these results see PubChem BioAssay.
